Assay outcomes as filed in PubChem BioAssay.
Shown is part of a subset that was picked to be rich in hits.
ST2 inh – inhibitors of human ST2 (IL1RL1) binding to IL-33, primary screen, biochemical, AlphaLISA. AID 1259354, 2018. Interleukin-1 receptor-like 1 (Homo sapiens), Q01638. 78,000 tested, 2.3% active. inhibition, % for hits at 17 µM. AlphaLISA ST2-Fc/biotin-IL-33 interaction, 1 h; in the data active = inhibition above about 30%
Target sequence (Q01638 whole entry, looked up): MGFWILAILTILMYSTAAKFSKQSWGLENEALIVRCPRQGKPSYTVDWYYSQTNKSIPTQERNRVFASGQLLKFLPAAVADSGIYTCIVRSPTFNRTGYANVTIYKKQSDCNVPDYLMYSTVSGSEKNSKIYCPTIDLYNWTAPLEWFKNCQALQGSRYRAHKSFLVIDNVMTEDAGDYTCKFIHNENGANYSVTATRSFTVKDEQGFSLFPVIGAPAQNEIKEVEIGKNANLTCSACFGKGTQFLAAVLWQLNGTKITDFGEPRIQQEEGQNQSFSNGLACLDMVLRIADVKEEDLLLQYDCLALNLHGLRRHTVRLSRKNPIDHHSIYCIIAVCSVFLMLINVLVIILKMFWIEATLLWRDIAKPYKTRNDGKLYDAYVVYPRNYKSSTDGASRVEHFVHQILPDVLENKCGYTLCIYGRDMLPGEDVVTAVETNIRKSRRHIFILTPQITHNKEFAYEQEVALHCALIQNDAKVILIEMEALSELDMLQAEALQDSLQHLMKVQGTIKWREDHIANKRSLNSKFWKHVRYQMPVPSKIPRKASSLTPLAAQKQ
Each line names hits and unclear results; the compound was inactive in the other large screens.

O=[N+]([O-])c1cc(Cl)c2cccnc2c1O	none
COc1ccc(-n2nc3c(c2NC(=O)c2cccc(F)c2)CS(=O)C3)cc1 (configuration not stated)	none
COc1cccc(NC(=O)CCCc2ccccc2)c1	none
CCOc1ccc(-c2nc3s/c(=C\c4ccc(C)cc4)c(=O)n3n2)cc1	none
COc1ccccc1/C=C/C1=NC(=C\c2ccc(Cl)cc2Cl)/C(=O)O1	none
O=C(Cn1cnc2sc3c(c2c1=O)CCCC3)NCCC(=O)Nc1ccc2c(c1)OCO2	none
Cc1csc2ncc(C(=O)Nc3ccccc3)c(=O)n12	none
Cc1ccc(S(=O)(=O)Cc2noc([C@@H]3C[C@@H](O)CN3Cc3ccccc3[N+](=O)[O-])n2)cc1	ST2 inh 31%
COc1ccc(CN2CC(OCc3ccncc3)CN(C(=O)Cc3cccnc3)CC2=O)cc1 (configuration not stated)	none
CN(CC1(CO)CCOCC1)C(=O)c1ccc(NC(=O)C2CCC2)cc1	none
O=c1[nH]nc(C[N+](=O)[O-])c2ccccc12	ST2 inh 30%
COC(=O)[C@]1(C)C[C@H](C(=O)N(C)Cc2ccon2)[C@H](c2ccccc2Cl)N1C	none
Cc1ccc(C)n1-c1ccc(OCC(=O)O)cc1	ST2 inh 64.0%
CCOc1ccc(NC2=NS(=O)(=O)c3ccccc32)cc1	none
Cc1ccc(Cl)cc1N1CCN(S(=O)(=O)c2ccc3c(c2)c(=O)n(C)c(=O)n3C)CC1	none
CCc1nc(-c2c(-c3ccccc3)ncn2CC(C)(C)N2CCOCC2)c(C)[nH]1	none
CCN(CC)c1ccc(C=Nc2ccc([N+](=O)[O-])cc2OC)c(O)c1	none
CC1SC2(CCCCC2)N(c2ccc(Oc3ccccc3)cc2)C1=O (configuration not stated)	none
CC(C(=O)NC1CCCC1)N(c1ccccc1)S(C)(=O)=O (configuration not stated)	none
COc1ccc(/C=C2\N=C(c3cccc([N+](=O)[O-])c3)OC2=O)cc1	none
Cc1ccc(NC(=O)c2cccc(C(=O)Nc3ccc(C)cc3)c2)cc1	none
O=[N+]([O-])c1ccc(N=Cc2cc(Br)cc(I)c2O)cc1	none
[N-]=C=C1C(=O)N(CCc2ccccc2)C(=O)C([n+]2ccccc2)C1c1ccc([N+](=O)[O-])cc1 (configuration not stated)	ST2 inh 42.0%
N#Cc1cc([N+](=O)[O-])cnc1NCCO	none
COc1cc2c(cc1OC)C(c1ccc(Cl)cc1)OC1=C2C(=O)c2ccccc21 (configuration not stated)	ST2 inh 47.0%
O=C1OC(c2ccc([N+](=O)[O-])cc2)=N/C1=C\c1ccccc1	none
O=C1N/C(=N/O)S/C1=C/c1ccc([N+](=O)[O-])cc1	none
COc1ccc(NC(=O)c2cc3cc(Br)cc(Br)c3oc2=O)cc1	none
O=C(CCc1ccco1)NC1CCCN(CCc2ccccc2)C1 (configuration not stated)	ST2 inh 31.0%
COc1ccc(C2(C#N)CCC(O)(C#N)CC2)cc1OC (configuration not stated)	none
O=C(Nc1cccc(F)c1)N1CCN(c2ccc(F)cc2)CC1	none
COC(=O)C1CCN(C(=O)C2(N(C)Cc3ccccc3)Cc3ccccc3C2)CC1	none
Cc1cccc(N2CCN(Cc3cc4c(cc3[N+](=O)[O-])OCO4)CC2)c1C	ST2 inh 37%
Cc1ccc2oc(C(=O)N(C)Cc3cccc4cnccc34)c(C)c2c1	none
COc1ccccc1Cc1noc(-c2ccc([N+](=O)[O-])cc2)n1	ST2 inh 47%
Cc1nc(N2CCCC(C(=O)NCc3cc(F)ccc3F)C2)nc2cc(S(C)(=O)=O)ccc12 (configuration not stated)	none
Cc1ccc2[nH]c3c(c2c1)CCC1C3=NNC1c1ccco1 (configuration not stated)	ST2 inh 37.0%
Cc1ccc(CCC(=O)N2CCC(Cn3cc(CO)nn3)CC2)cc1C	none
CCc1nc(CN2CCC(c3ccnc(-c4cccc(O)c4)c3)C2)c(C)[nH]1 (configuration not stated)	none
NNc1nnc2c(n1)[nH]c1ccccc12	ST2 inh 31.0%
CC(C)COC(=O)C1C2C=CC3(CN(CCc4ccccc4)C(=O)C13)O2 (configuration not stated)	none
O=C(CN1C(=O)S/C(=C\c2ccccc2)C1=O)Nc1nccs1	none
COC(=O)[C@@H]1CCCN1Cc1cn(-c2ccccc2C)nc1-c1ccc(OC)c(F)c1	none
CC(=O)Nc1ccc(-c2ccc(=O)n3c2[C@@H]2C[C@@H](CN(S(=O)(=O)c4ccc(Cl)cc4)C2)C3)cc1	none
CCCCS(=N)(=O)CCC(N)C(=O)O (configuration not stated)	none
CC(C)N(C(=O)CSc1nnc(-c2ccccc2)o1)c1ccccc1	none
O=S(=O)(Nc1ccc(F)c(Cl)c1)c1cccs1	none
Cc1ccc(C)c(CN2CCCN(CC(=O)NC3CCCCC3)S2(=O)=O)c1	none
CCCCn1c(CN2CCN(CC)CC2)nc2c1c(=O)[nH]c(=O)n2C	none
